HCMV antiviral: qHTS Assay for inhibitors of the human cytomegalovirus (HCMV) | HFF cells, HCMV-luciferase reporter, 72 h; hits give low values | 410,000 compounds, 4.5% hits | activity change, negative = inhibition, % at 57.5 µM; in the data active = activity change below about -60%; inconclusive = no clear call, values can overlap the other calls; inactive = above about -39%
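Two-dose cell screen: HFF monolayers treated with compounds and infected with luciferase-expressing HCMV at 1 PFU/cell, 72 h at 37C, then lysed for luciferase measurement.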
Vaccinia Venus: qHTS for Stage-Specific Inhibitors of Vaccinia Orthopoxvirus: Venus Reporter Primary qHTS. Vaccinia virus Venus reporter expression, fluorescence. Potency, µM (titrated, usually from 36.5 µM), without a hit: at the top dose activity change, negative = inhibition, most hits filed as inhibitors. 330,000 compounds, 0.46% hits; calls by dose curve; tested in A549 cells; also: potency is read from the fitted curve at half-maximal effect; nearly all actives have a fitted effect of over 30% in size
Lassa entry inh: qHTS for Inhibitors of binding or entry into cells for Lassa Virus | Lassa virus pseudotype entry inhibition, cell reporter | Potency, µM (doses to about 37.9 µM), without a hit: top-dose activity change, negative = inhibition, usual class: inhibitors | 300,000 compounds, 1.2% hits | AID 540256, 2011; calls by dose curve; tested in HEK293 cells; also: potency is read from the fitted curve at half-maximal effect; nearly all actives have a fitted effect of over 50% in size
Marburg entry inh: qHTS for inhibitors of binding or entry into cells for Marburg Virus; Potency, µM (titrated, usually from 37.8 µM), for inactives: at the top dose activity change, negative = inhibition, most hits filed as inhibitors; Marburg virus pseudotyped entry inhibition, cell reporter; 300,000 compounds, 1.8% hits; AID 540276, 2011; calls by dose curve; tested in HEK293 cells; also: potency is read from the fitted curve at half-maximal effect
VACV mCherry inh: qHTS for Stage-Specific Inhibitors of Vaccinia Orthopoxvirus: mCherry Reporter Primary qHTS. 310,000 compounds, 0.63% hits. Potency, µM (doses to about 36.5 µM), for inactives: at the top dose activity change, negative = inhibition, most hits filed as inhibitors. Vaccinia virus mCherry reporter infection, fluorescence; calls by dose curve; tested in A549 cells; also: potency is read from the fitted curve at half-maximal effect; nearly all actives have a fitted effect of over 35% in size
HCV inh: qHTS Assay for Inhibitors of Hepatitis C Virus (HCV); Potency, µM (series often up to 41.8 µM), for inactives: at the highest dose activity change, negative = inhibition, most hits filed as inhibitors; AID 651820, 2012; Huh7.5.1 HCVcc-Cre infection, luciferase reporter, 44 h; 340,000 compounds, 3.4% hits; active = well fitted inhibition curve with a large enough effect; inconclusive = small, poorly fitted or top-dose-only effect, or another doubt; inactive = no such curve, though single readings can be large or run the other way; also: potency is read from the fitted curve at half-maximal effect
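Cells seeded at 1,000/well and cultured 4 h, then compounds added followed by HCVcc-Cre virus (~0.5 moi). After 44 h further culture, luciferase substrate was added, plates held 15 min at room temperature, and luminescence read for 15 sec.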
Starred values were filed as active, the others as inactive; i = inactive; ? = inconclusive; . = no result given; [ ] = another dose, or the depositor's remark. Sampled rows, rich in hits. Any-hit rate of the full collection: about 7.8%. % is scaled to controls: 0 for no effect and ±100 for the full control effect.

SMILES	HCMV antiviral	Vaccinia Venus	Lassa entry inh	Marburg entry inh	VACV mCherry inh	HCV inh
Cc1cccc(-n2cc(-c3ccc([N+](=O)[O-])cc3)[nH]c2=S)c1	-10	-8%	?	3%	-10%	14%
CCC1(C2CCN(Cc3cccc4ccccc34)CC2)NC(=O)N(Cc2ccc3c(c2)OCO3)C1=O (stereo not drawn)	.	-28%	.	.	-13%	.
CCC1CCc2sc(C(=O)NCC(c3ccccc3OC)N3CCCC3)cc2C1 (stereo not drawn)	?	.	.	.	.	7.1µM*
OCCN1CCN(c2ncnc3ccc(Br)cc23)CC1	-78*	-10%	.	.	i	0%
CCN(C(=O)c1cc(S(=O)(=O)N2CCCC2)cn1C)c1ccc(OC)cc1	-33	-9%	-12%[46.1 µM]	.	-6%	.
Cc1ccc(S(=O)(=O)Nc2c(C)nn(C)c2C)cc1C	-37	-2%	-2%[46.1 µM]	-24%	i	0.56µM*
O=C(CN1C(=O)S/C(=C\c2ccc(F)cc2)C1=O)Nc1cccc(S(=O)(=O)NCc2ccco2)c1	-98*	-18%	-27%	6%[46.1 µM]	-27%	-15%
Cc1[nH]nc2c1C(c1ccccn1)N(c1ccc(Br)cc1)C2=O (stereo not drawn)	-66*	.	16%	15%	.	-9%
COc1cccc(C(=O)NCc2cn3ccccc3n2)c1	-25	-5%	-4%[46.1 µM]	-11%[46.1 µM]	-11%	.
COc1ccccc1CNS(=O)(=O)c1ccc(N2CCCC2)cc1Br	-38	-21%	.	.	-24%	11µM*
COc1ccc(O[C@H]2C=C[C@@H](c3ccccc3)O[C@H]2COC(=O)NCc2cccc3ccccc23)cc1	.	.	.	-28%[14.2 µM]	.	.
Cc1ccc2c(=O)cc(CSCC(=O)Nc3nnc(C)s3)[nH]c2c1	-2	-4%	2%[46.1 µM]	.	-15%	.
CCCOc1ccc(CSCCNC(=S)Nc2ccccc2)cc1	-37	-23%	?	?	i	?
O=C(NCCc1ccc(F)cc1)c1cccc(NC(=O)c2ccccc2)c1	-8	.	.	.	.	22µM*
CC(C)C[C@H]1CNC(=S)N1C[C@H]1CCCN1C[C@H](Cc1ccc(O)cc1)N1C[C@H](Cc2ccccc2)N(CC2CCCCC2)C1=S	-34	-17%	.	.	0%	.
COc1ccccc1N1CCN(C(=O)CSc2nnc3n2C(C)(C)Cc2ccccc2-3)CC1	-92*	?	?	?	-26%	6.3µM*
COc1ccc(C2CC(=O)N(CC(=O)Nc3ccc(C(F)(F)F)cc3)c3ccccc3S2)cc1 (stereo not drawn)	-16	-13%	.	?	-20%	.
CCC(CC)C(=O)OCC(=O)Nc1ccc(S(=O)(=O)N2CCOCC2)cc1OC	-4	.	1%	2%	.	3%
COc1cc(-c2noc(C3CC(=O)N(c4cc(C)ccc4C)C3)n2)cc(OC)c1OC (stereo not drawn)	-5	3%	-29%[46.1 µM]	.	0%	.
COc1ccc(NC(=O)CN(C)C(=O)c2cc3c(s2)CCC(C)C3)cc1 (stereo not drawn)	22	-18%	5%	6%	-17%	-8%
CC1CC(C)CN(C(=O)COC(=O)CN2C(=O)c3ccccc3C2=O)C1 (stereo not drawn)	-19	9%	-1%[46.1 µM]	6%[46.1 µM]	-15%	3%
COc1cc(-c2nnc(SCC(=O)N(C)C3CCCCC3)o2)cc(OC)c1OC	-9	-1%	0%[46.1 µM]	-4%[46.1 µM]	-17%	.
O=C(NC1CC(=O)N(c2ccc(Cl)cc2)C1)c1cc2ccccc2o1 (stereo not drawn)	26	-8%	-22%[46.1 µM]	.	-4%	.
CCOc1ccccc1NC(=O)c1ccc(NC(=O)C2CCCO2)cc1 (stereo not drawn)	?	6%	.	3%[46.1 µM]	-4%	11µM*
Oc1ccccc1C1=NN(c2ccccc2)C(c2ccc(F)cc2)C1 (stereo not drawn)	-74*	-4%	-23%[46.1 µM]	-10%[46.1 µM]	-26%	-18%
SMILES	HCMV antiviral	Vaccinia Venus	Lassa entry inh	Marburg entry inh	VACV mCherry inh	HCV inh
CCCCn1c(=O)c(C(=O)NCc2ccc(Cl)cc2)c(O)c2ccccc21	4	-2%	-25%[46.1 µM]	?	?	?
CCCCNC(=S)Nc1ccc(SC(F)F)cc1	0	-26%	?	?	-23%	11µM*
CC(C)(O)C1C2OC(=O)C1[C@]1(O)CC3O[C@@]34C(=O)OC2[C@@]14C (stereo partly drawn)	.	-15%	.	.	i	.
COc1ccc(CNCCC(c2ccccc2)c2ccc3c(c2)OCO3)cc1 (stereo not drawn)	-18	?	?	?	?	10µM*
O=C(Nc1nc2cc3c(cc2s1)OCCO3)C1CCCCC1	1	-26%	10µM*	?	?	?
CCOC(=O)c1ccc(N2C(=O)c3n[nH]c(-c4ccco4)c3C2c2ccc(C)cc2)cc1 (stereo not drawn)	-103*	-20%	?	?	-26%	.
COc1ccc(O[C@H]2C=C[C@@H](c3ccccc3)O[C@H]2COC(=O)CCC(C)=NOC[C@@H](O)COCc2ccco2)cc1	.	.	0%[14.3 µM]	10%[14.2 µM]	.	.
CC(C)C[C@H]1COc2c(Cl)cccc2S(=O)(=O)N1	-16	.	0%[46.1 µM]	.	.	.
CCC(=O)Nc1nonc1-c1nc2ccccc2n1Cc1ccccc1	7	-27%	-9%	-12%	i	-9%
COC(=O)c1ccc(C2C(C#N)=C(C)NC3=C2C(=O)CC(C)(C)C3)cc1 (stereo not drawn)	26	-5%	-6%	-8%	-9%	-7%
COc1ccccc1N1CCN(C(=O)CSc2ncnc3scc(-c4ccccc4)c23)CC1	-33	-10%	6.3µM*	?	-14%	?
COc1ccc(CNC(=O)c2ccc3c(c2)CCN3S(=O)(=O)c2ccc(Cl)cc2)cc1	-30	-14%	-30%[46.1 µM]	?	-17%	.
COc1ccc(C(O)c2ncc(-c3ccccc3Cl)[nH]2)cc1F (stereo not drawn)	-102*	-7%	.	.	17%	.
COC1CCCCC1C1CCN(C(=O)c2cccs2)CC1 (stereo not drawn)	.	.	.	-7%	.	.

Screens (PubChem)
